PubChem BioAssay
Unmarked numbers belong to inactive results. How the calls were made is not given here.

Each compound was assayed against Pantothenate synthetase (Mycobacterium tuberculosis (strain ATCC 25618 / H37Rv)) (UniProt P9WIL5) (assay: Recombinant Mtb pantothenate synthetase (PanC) inhibitors, coupled enzyme, confirmatory (AID 375;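 further: 0% = full reaction with vehicle and 100% = no enzyme background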)). Conditions: coupled enzyme assay; at 10 µM, stronger effect = higher value.
Pantothenate synthetase (Mycobacterium tuberculosis (strain ATCC 25618 / H37Rv)), sequence (P9WIL5 whole entry, looked up): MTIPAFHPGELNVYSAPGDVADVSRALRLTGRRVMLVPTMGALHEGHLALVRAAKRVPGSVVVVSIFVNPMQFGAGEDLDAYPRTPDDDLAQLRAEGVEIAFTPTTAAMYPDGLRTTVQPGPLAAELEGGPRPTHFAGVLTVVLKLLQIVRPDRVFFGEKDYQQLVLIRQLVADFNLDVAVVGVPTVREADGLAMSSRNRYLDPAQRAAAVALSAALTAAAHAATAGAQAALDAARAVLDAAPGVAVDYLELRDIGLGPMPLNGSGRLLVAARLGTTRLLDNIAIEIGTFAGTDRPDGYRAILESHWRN

Row | Structure (SMILES) | inhibition [%]
1 | COc1ccc(CN(C2CCCC2)S(=O)(=O)c2ccc(-n3cnnn3)cc2)cc1OC | 0
2 | CCCCc1cc(=O)oc2c(CN3CCCC3)c(O)c(Cl)cc12 | 7
3 | CC(C)C(=O)Nc1ccc2c(c1)nc1n2CCSC1 | 0
4 | COc1ccccc1OCC(=O)NCC1CCCCC1 | 0
5 | COc1ccc(C(c2sc3nc(C)nn3c2O)N2CCCCC2)cc1 (stereo not given) | 0
6 | Cn1cnnc1Sc1nc2c(c(=O)n(C)c(=O)n2C)n1Cc1ccccc1Cl | 0
7 | COc1ccc(CN(C(=O)CN2C(=O)COc3ccccc32)C2CCCC2)c(OC)c1 | 0
8 | O=C(NC(C(=O)c1ccccc1)n1ccc(=O)[nH]c1=O)c1ccccc1 (stereo not given) | 0
9 | CC(C)C(NC(=O)OCc1ccccc1)C(=O)OCC(=O)NCc1ccco1 (stereo not given) | 7
10 | O=C(CS(=O)CC(=O)Nc1cccc2c1CCCC2)Nc1ccc(F)cc1 (stereo not given) | 0
11 | CC1(C)CC(=O)C(C#N)=C(NCCCO)C1 | 0
12 | CCOC(=O)N1CCC(NC(=O)c2cc3c(=O)n(C)c4ccccc4c3n2C)CC1 | 0
13 | CCCCn1c(SCc2ccc(Cl)cc2)nc2c1c(=O)[nH]c(=O)n2C | 6
14 | OC(CCCN1CCC(O)(c2ccc(Cl)cc2)CC1)c1ccc(F)cc1 (stereo not given) | 5
15 | COC(=O)Cc1cc(=O)[nH]c(Nc2nc3ccccc3o2)n1 | 0
16 | COc1ccc(-n2ncc3c(N4CCC(C)CC4)ncnc32)cc1 | 1
17 | COC(=O)c1cn(C(=O)c2ccc(Br)o2)c2ccccc12 | 0
18 | COc1ccc(C(=O)NCc2nnc(SC)n2C2CCCCC2)cc1 | 2
19 | Cc1cc2ncn(C(=O)c3c(-c4ccccc4)noc3C)c2cc1C | 5
20 | CCSc1oc(-c2cccs2)nc1S(=O)(=O)c1ccccc1 | 4

Row | Structure (SMILES) | inhibition [%]
21 | COC(=O)C1=C(C)NC(C)=C(C(=O)OC)C1C1CC=CCC1 (stereo not given) | 3
22 | CCOC(=O)Cc1nnc2c(Nc3ccc(C)cc3)nc3nonc3n12 | 1
23 | CCS(=O)(=O)N1CCC(C(=O)N2CCOCC2)CC1 | 2
24 | C[C@]12CC[C@@H]3c4ccc(O)cc4CC[C@H]3[C@@H]1CC[C@@H]2OC(=O)CCC(=O)O | 8
25 | O=C(Nc1ccc2c(c1)OCCO2)c1ccco1 | 5
26 | O=C(CCn1c(=O)sc2ccccc21)Nc1cccnc1 | 6
27 | Cc1cccc2cc(C#N)c(SCCN3CCCCC3)nc12 | 0
28 | CSc1nnc2c3ccccc3n(Cc3ccccc3)c2n1 | 7
29 | Cc1cc(C(=O)NCc2ccc(S(N)(=O)=O)cc2)cs1 | 16
30 | CC1(C)S[C@@H]2[C@H](NC(=O)C(C(=O)O)c3ccccc3)C(=O)N2[C@H]1C(=O)O (stereo not given in full) | 0
31 | CCn1cc(C2=NOC(C(=O)Nc3cc(C)nn3-c3ccccc3)C2)c(C)n1 (stereo not given) | 0
32 | COc1ccc(NC(=O)CSC2=C(C#N)C(c3ccco3)C3=C(CCCC3=O)N2)c(OC)c1 (stereo not given) | 16
33 | COc1cc(NC(=O)C(C)Oc2ccccc2)c(C(=O)O)cc1OC (stereo not given) | 0
34 | CCOC(=O)C(NC(=O)c1ccc(OC)cc1)(N1CCOCC1)C(F)(F)F (stereo not given) | 2
35 | O=C(CSc1nnc(CNC(=O)c2cccs2)o1)NCCc1ccccc1 | 0
36 | COc1ccc(C2CC(=O)c3cnc(NC(=O)c4ccccc4OC)nc3C2)c(OC)c1 (stereo not given) | 8
37 | ON=C1/C(=N\O)CC2(C/C1=N/O)OCCO2 | 0
38 | O=C(O)c1ccccc1S(=O)(=O)NCC(O)COc1ccc(Br)cc1 (stereo not given) | 2
39 | CCN(CC)c1ccc(-c2nn3c(-c4cccnc4)nnc3s2)cc1 | 4
40 | Cc1ccc(C)c(N(CC(=O)NC2CCCC2)C(=O)CCCC(=O)Nc2ccccn2)c1 | 2
